Results filed as inconclusive are left out. The source made the active and inactive calls. The calls were made as follows, unless noted: active = hit-call score of the fitted dose curve at least 0.9, where 1 is the maximum; inactive = score below 0.9.
Legend:
[1] = read-out: Intercellular Adhesion Molecule 1 (ICAM1), ICAM1 (gene 3383); test: BSK_3C_ICAM1: BioMAP Diversity Plus: 3C Assay for Intercellular Adhesion Molecule 1 (ICAM1) Biomarker Activity (AID 2283003); settings: primary human endothelial cells (HUVEC); actives raise or lower the signal
Procedure, shortened: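 ELISA readout of ICAM1 in human umbilical vein endothelial cells in the 3C system, taken 24 h post-dose. Gain or loss of signal versus DMSO was fitted in both directions, with SRB total-protein staining run in parallel.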

[2] = BSK_3C_Proliferation: Cell Proliferation Assessment in the BioMAP Diversity Plus: 3C Assay (AID 2283006); settings: primary human endothelial cells (HUVEC);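 as to AC50: potency may reflect either rise or fall in cell number versus DMSO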
Procedure, shortened: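 Proliferation as total protein: sulforhodamine B (0.1%) stain of TCA-fixed subconfluent human umbilical vein endothelial cells, absorbance 560 nm, 48 h after dosing. Activity fitted in both directions against DMSO baseline.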

[3] = molecular target: human Thyroid Receptor alpha (THRa1), THRA (gene 7067) (UniProt P10827); test: ATG_THRa1_TRANS: Attagene TRANS-FACTORIAL HepG2 Assay for human Thyroid Receptor alpha (THRa1) (AID 2283014; active = hit-call score of the fitted dose curve at least 0.9, where 1 is the maximum)
Procedure, shortened: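 Reporter transcript induction, read by capillary electrophoresis of 6-FAM-labelled RT-PCR products, reflects activity of a transfected THRa1-Gal4 fusion in HepG2 liver cells. Cells were dosed for 24 h; activity was fitted in the positive direction against DMSO.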

[4] = read-out: E-selectin (Homo sapiens) (UniProt P16581); test: BSK_3C_Eselectin: BioMAP Diversity Plus: 3C Assay for Eselectin Biomarker Activity (AID 2283015); settings: primary human endothelial cells (HUVEC); actives raise or lower the signal
Procedure, shortened: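 ELISA read-out of E-selectin on endothelial monolayers after 24 h chemical treatment. Human umbilical vein primary cells served as the system, with DMSO defining baseline activity for bidirectional fitting.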

[5] = read-out: Interleukin-1 alpha (IL1a), IL1A (gene 3552); test: BSK_BE3C_IL1a: BioMAP Diversity Plus: BE3C Assay for Interleukin-1 alpha (IL1a) Biomarker Activity (AID 2283016); settings: primary human bronchial epithelial cells; actives raise or lower the signal
Procedure, shortened: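 IL-1a measured by ELISA after 24 h treatment of human primary bronchial epithelial cells, with gain or loss of signal fitted versus DMSO. Parallel cultures stained with SRB gauge overt cytotoxicity.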

[6] = read-out: Monocyte Chemoattractant Protein-1 (MCP1), CCL2 (gene 6347); test: BSK_3C_MCP1: BioMAP Diversity Plus: 3C Assay for Monocyte Chemoattractant Protein-1 (MCP1) Biomarker Activity (AID 2283017); settings: primary human endothelial cells (HUVEC); actives raise or lower the signal
Procedure, shortened: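 ELISA read-out of MCP-1 from human umbilical vein endothelial cell cultures harvested 24 h post-dosing. Gain or loss of signal was fitted relative to DMSO.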

[7] = read-out: Monocyte Chemoattractant Protein-1 (MCP1), CCL2 (gene 6347); test: BSK_4H_MCP1: BioMAP Diversity Plus: 4H Assay for Monocyte Chemoattractant Protein-1 (MCP1) Biomarker Activity (AID 2283018); settings: primary human endothelial cells (HUVEC); actives raise or lower the signal
Procedure, shortened: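 ELISA of MCP-1 (CCL2) 24 h after chemical dosing of HUVEC in the BioMAP 4H system. Gain or loss versus DMSO fitted; parallel SRB staining (560 nm) tracked overt cytotoxicity.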

[8] = read-out: Human Leukocyte Antigen - DR isotype (HLADR), HLA-DRA (gene 3122); test: BSK_3C_HLADR: BioMAP Diversity Plus: 3C Assay for Human Leukocyte Antigen - DR isotype (HLADR) Biomarker Activity (AID 2283019); settings: primary human endothelial cells (HUVEC); actives raise or lower the signal
Procedure, shortened: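 ELISA readout of surface HLA-DR on human umbilical vein endothelium, taken 24 h after chemical treatment. Gain- and loss-of-signal were both fitted relative to DMSO.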

[9] = read-out: Interleukin-8 (IL8), CXCL8 (gene 3576); test: BSK_3C_IL8: BioMAP Diversity Plus: 3C Assay for Interleukin-8 (IL8) Biomarker Activity (AID 2283020); settings: primary human endothelial cells (HUVEC); actives raise or lower the signal
Procedure, shortened: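 IL-8 was measured by ELISA in HUVEC cultures 24 h after chemical dosing, with gain or loss of signal fitted relative to DMSO. Parallel SRB total-protein staining tracked overt cytotoxicity.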

[10] = molecular target: Peroxisome proliferator-activated receptor gamma (Homo sapiens) (UniProt P37231); test: ATG_PPARg_TRANS: Attagene TRANS-FACTORIAL HepG2 Assay for human Peroxisome Proliferator-activated Receptor-gamma (PPARg) (AID 2283007; active = hit-call score of the fitted dose curve at least 0.9, where 1 is the maximum)
Procedure, shortened: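 Transient transfection of HepG2 with GAL4-UAS-driven reporter units; chemical dosing 24 h; total RNA → oligo(dT) RT → PCR with reporter primers → 6-FAM primer extension → HpaI digest 2 h 37 C → capillary electrophoresis. Positive direction vs DMSO.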

[11] = molecular target: Retinoic acid receptor RXR-alpha (Homo sapiens) (UniProt P19793); test: ATG_RXRa_TRANS: Attagene TRANS-FACTORIAL HepG2 Assay for human Retinoid X Receptor alpha (RXRa) (AID 2283012; active = hit-call score of the fitted dose curve at least 0.9, where 1 is the maximum)
Procedure, shortened: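 TRANS format reporting activity of exogenous RXRa-Gal4 chimera in transiently transfected HepG2, 24 h exposure. Reporter transcripts quantified by RT-PCR with capillary electrophoresis, with gain of signal scored relative to DMSO.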

[12] = molecular target: human Retinoid X Receptor beta (RXRb), RXRB (gene 6257) (UniProt P28702); test: ATG_RXRb_TRANS: Attagene TRANS-FACTORIAL HepG2 Assay for human Retinoid X Receptor beta (RXRb) (AID 2283013; active = hit-call score of the fitted dose curve at least 0.9, where 1 is the maximum)
Procedure, shortened: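 Readout is reporter transcript induction after 24 h dosing. It is measured by RT-PCR of total RNA followed by fluorescent capillary electrophoresis. HepG2 liver cells carry transfected multiple reporter units driven by an exogenous RXRb-Gal4 fusion; activity is relative to DMSO.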

[13] = molecular target: human Retinoic Acid Receptor gamma (RARg), RARG (gene 5916) (UniProt P13631); test: ATG_RARg_TRANS: Attagene TRANS-FACTORIAL HepG2 Assay for human Retinoic Acid Receptor gamma (RARg) (AID 2283009; active = hit-call score of the fitted dose curve at least 0.9, where 1 is the maximum)
Procedure, shortened: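 Transactivation of exogenous RARg-Gal4 fusion measured as reporter transcript induction after 24 h in transfected HepG2 cells. RNA reverse-transcribed, amplified, fluorescently labeled and resolved by capillary electrophoresis; increase relative to DMSO.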

[14] = read-out: Monokine induced gamma interferon (MIG), CXCL9 (gene 4283); test: BSK_3C_MIG: BioMAP Diversity Plus: 3C Assay for Monokine induced gamma interferon (MIG) Biomarker Activity (AID 2283021); settings: primary human endothelial cells (HUVEC); actives raise or lower the signal
Procedure, shortened: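 ELISA measurement of MIG in human umbilical vein endothelial cells 24 h after treatment. Cytotoxicity tracked by SRB staining in parallel cultures; gain or loss of signal fitted relative to DMSO.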

[15] = molecular target: human Vitamin D Receptor (VDR), VDR (gene 7421) (UniProt P11473); test: ATG_VDR_TRANS: Attagene TRANS-FACTORIAL HepG2 Assay for human Vitamin D Receptor (VDR) (AID 2283022; active = hit-call score of the fitted dose curve at least 0.9, where 1 is the maximum)
Procedure, shortened: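 Steps: transfect HepG2 with GAL4-UAS-driven reporter constructs; dose compounds 24 h; isolate RNA, reverse-transcribe, PCR-amplify with 6-FAM-labelled primer extension and HpaI digestion; quantify fragments by capillary electrophoresis relative to DMSO.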

[16] = molecular target: human RAR-related Orphan Receptor beta (RORb), RORB (gene 6096) (UniProt Q92753); test: ATG_RORb_TRANS: Attagene TRANS-FACTORIAL HepG2 Assay for human RAR-related Orphan Receptor beta (RORb) (AID 2283010; active = hit-call score of the fitted dose curve at least 0.9, where 1 is the maximum)
Procedure, shortened: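 Read-out is reporter mRNA induction, quantified by RT-PCR with fluorescent capillary electrophoresis, 24 h post-dose in transiently transfected HepG2 expressing exogenous NR-Gal4 chimera. Activity fitted upward versus DMSO.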

[17] = molecular target: Nuclear receptor subfamily 1 group I member 2 (Homo sapiens) (UniProt O75469); test: ATG_PXR_TRANS: Attagene TRANS-FACTORIAL HepG2 Assay for human Pregnane X Receptor (PXR) (AID 2283008; active = hit-call score of the fitted dose curve at least 0.9, where 1 is the maximum)
Procedure, shortened: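 HepG2 transfected (FuGene 6) with GAL4-UAS reporter units + PXR-Gal4 chimera; dosed 24 h. Total RNA → oligo(dT) RT → PCR → 6-FAM primer extension → HpaI cut → CE. Gain-of-signal vs DMSO.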

Measured: AC50

Chain of human Thyroid Receptor alpha (THRa1), THRA (gene 7067) (P10827 whole entry, looked up, the tested form may be a part): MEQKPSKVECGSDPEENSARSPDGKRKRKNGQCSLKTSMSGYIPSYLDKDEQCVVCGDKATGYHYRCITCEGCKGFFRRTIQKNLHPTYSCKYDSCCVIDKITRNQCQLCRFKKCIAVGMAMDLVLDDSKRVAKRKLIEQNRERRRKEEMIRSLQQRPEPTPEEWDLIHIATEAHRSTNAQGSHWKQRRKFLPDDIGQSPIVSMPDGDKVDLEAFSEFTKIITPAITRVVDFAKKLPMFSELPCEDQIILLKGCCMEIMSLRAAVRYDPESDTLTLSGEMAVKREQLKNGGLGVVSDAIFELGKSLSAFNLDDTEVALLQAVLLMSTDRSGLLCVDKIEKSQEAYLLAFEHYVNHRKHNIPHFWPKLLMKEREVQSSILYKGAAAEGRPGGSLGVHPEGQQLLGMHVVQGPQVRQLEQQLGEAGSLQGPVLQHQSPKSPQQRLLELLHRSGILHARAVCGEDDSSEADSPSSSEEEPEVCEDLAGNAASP
Chain of human Retinoid X Receptor beta (RXRb), RXRB (gene 6257) (P28702 whole entry, looked up, the tested form may be a part): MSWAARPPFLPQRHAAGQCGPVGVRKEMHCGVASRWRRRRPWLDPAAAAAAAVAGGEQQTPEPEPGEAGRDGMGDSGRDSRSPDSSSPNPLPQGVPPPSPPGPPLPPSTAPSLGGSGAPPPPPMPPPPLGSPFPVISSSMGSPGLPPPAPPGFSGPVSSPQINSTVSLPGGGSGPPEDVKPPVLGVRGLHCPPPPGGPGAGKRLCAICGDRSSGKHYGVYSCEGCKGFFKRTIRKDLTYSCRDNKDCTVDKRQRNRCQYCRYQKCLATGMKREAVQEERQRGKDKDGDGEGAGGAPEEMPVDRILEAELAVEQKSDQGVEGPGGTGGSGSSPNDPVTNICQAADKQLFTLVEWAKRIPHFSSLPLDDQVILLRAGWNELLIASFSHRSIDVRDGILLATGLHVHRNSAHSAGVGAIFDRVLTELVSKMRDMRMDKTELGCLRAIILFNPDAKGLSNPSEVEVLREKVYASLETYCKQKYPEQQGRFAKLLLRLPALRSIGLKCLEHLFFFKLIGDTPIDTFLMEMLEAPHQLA
Chain of E-selectin (Homo sapiens) (P16581 whole entry, looked up): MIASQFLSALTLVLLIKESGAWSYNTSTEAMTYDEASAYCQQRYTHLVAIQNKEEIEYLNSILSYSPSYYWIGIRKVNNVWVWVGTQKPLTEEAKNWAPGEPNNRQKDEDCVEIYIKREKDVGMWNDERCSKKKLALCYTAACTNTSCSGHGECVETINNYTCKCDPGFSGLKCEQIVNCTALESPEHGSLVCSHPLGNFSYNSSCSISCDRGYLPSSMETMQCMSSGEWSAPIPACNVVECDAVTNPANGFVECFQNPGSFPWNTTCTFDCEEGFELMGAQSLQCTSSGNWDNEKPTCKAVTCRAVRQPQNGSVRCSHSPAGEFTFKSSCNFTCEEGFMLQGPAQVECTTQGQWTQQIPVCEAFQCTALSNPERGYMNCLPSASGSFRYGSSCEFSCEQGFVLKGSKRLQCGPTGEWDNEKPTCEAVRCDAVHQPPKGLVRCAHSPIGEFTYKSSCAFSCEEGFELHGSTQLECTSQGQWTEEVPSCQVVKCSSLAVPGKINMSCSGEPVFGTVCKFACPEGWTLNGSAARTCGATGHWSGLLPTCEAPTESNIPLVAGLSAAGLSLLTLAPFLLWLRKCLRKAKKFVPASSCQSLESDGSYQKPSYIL
Chain of Retinoic acid receptor RXR-alpha (Homo sapiens) (P19793 whole entry, looked up, the tested form may be a part): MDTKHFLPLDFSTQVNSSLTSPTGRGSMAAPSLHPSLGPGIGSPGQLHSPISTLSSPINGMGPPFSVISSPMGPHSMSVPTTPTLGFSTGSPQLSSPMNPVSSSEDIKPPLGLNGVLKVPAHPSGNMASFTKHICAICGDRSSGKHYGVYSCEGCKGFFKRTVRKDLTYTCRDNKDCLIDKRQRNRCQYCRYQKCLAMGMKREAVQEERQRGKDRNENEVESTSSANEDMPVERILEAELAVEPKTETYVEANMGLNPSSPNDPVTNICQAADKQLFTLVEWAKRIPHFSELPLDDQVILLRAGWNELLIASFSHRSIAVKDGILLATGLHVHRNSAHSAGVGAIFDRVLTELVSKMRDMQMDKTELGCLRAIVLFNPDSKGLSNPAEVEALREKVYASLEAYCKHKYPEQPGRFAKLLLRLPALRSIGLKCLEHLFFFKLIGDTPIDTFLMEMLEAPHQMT
Chain of Peroxisome proliferator-activated receptor gamma (Homo sapiens) (P37231 whole entry, looked up, the tested form may be a part): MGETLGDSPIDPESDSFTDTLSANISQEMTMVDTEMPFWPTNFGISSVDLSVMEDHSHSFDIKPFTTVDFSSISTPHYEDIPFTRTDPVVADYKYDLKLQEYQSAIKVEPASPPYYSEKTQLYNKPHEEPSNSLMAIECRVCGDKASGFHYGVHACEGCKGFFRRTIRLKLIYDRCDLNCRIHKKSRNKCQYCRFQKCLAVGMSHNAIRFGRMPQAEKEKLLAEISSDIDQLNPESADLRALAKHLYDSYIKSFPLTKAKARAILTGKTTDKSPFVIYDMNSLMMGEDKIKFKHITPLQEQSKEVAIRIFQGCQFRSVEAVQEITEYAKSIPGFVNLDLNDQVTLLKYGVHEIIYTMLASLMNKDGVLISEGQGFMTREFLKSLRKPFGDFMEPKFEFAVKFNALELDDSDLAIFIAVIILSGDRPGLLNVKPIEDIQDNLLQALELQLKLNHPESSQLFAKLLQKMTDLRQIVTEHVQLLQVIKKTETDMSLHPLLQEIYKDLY
Chain of human Vitamin D Receptor (VDR), VDR (gene 7421) (P11473 whole entry, looked up, the tested form may be a part): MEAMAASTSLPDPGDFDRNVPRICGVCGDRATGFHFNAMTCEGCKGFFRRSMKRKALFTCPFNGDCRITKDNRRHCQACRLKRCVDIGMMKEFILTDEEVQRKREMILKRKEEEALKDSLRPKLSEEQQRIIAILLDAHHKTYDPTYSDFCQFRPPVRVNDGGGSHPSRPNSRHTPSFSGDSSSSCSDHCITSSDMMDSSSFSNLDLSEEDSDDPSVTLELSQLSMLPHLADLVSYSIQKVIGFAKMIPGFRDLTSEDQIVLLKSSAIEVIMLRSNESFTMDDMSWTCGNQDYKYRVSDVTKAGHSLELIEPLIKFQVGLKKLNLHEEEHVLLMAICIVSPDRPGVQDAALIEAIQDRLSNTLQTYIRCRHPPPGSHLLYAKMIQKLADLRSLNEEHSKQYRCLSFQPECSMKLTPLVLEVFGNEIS
Chain of Nuclear receptor subfamily 1 group I member 2 (Homo sapiens) (O75469 whole entry, looked up, the tested form may be a part): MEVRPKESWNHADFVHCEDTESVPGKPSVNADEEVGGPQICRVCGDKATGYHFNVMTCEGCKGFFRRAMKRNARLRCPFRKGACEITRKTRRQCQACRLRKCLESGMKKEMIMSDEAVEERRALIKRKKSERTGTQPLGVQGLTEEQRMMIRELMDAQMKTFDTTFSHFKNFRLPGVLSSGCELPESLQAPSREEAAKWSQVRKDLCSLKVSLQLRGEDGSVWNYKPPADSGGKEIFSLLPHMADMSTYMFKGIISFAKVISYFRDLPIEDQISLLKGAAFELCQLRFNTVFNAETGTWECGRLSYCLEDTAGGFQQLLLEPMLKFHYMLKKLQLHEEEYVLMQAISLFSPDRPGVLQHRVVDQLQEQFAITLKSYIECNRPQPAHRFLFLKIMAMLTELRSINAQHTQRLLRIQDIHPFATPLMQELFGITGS
Chain of human RAR-related Orphan Receptor beta (RORb), RORB (gene 6096) (Q92753 whole entry, looked up, the tested form may be a part): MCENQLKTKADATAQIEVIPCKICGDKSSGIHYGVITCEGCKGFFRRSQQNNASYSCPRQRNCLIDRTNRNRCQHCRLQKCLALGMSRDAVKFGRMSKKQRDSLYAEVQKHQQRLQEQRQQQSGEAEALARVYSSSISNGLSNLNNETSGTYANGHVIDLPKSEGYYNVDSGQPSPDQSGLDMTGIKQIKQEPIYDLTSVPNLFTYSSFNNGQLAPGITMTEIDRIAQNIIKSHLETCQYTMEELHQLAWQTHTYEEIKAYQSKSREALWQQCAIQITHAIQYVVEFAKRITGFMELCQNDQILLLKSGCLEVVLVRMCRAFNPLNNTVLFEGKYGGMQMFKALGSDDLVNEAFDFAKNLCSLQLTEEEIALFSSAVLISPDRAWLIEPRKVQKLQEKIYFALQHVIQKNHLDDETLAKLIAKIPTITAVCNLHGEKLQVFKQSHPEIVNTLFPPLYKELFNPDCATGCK
Chain of human Retinoic Acid Receptor gamma (RARg), RARG (gene 5916) (P13631 whole entry, looked up, the tested form may be a part): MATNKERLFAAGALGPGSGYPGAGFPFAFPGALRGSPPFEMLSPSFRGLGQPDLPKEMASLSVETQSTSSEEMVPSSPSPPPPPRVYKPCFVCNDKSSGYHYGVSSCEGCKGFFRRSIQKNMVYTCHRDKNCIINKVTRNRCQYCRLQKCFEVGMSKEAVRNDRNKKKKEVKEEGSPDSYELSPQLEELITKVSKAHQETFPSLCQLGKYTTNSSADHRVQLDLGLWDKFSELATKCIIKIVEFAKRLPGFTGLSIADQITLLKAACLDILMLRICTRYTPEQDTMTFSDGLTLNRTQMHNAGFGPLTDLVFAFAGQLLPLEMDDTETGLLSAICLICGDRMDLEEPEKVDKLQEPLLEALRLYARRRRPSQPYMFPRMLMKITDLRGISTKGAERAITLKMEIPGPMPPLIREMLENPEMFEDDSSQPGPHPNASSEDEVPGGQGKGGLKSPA

CC(C)N(C(=O)CCl)c1ccccc1
active: [1] 25.8 µM | [2] 20 µM | [4] 20 µM | [5] 35.1 µM | [6] 20 µM | [7] 20 µM | [8] 7.36 µM
inactive: [3] | [9]

CCOC(=O)CCN(SN(C)C(=O)Oc1cccc2c1OC(C)(C)C2)C(C)C
active: [2] 23.3 µM | [10] 713 nM | [12] 37.8 µM | [6] 27.1 µM | [7] 31.6 µM | [8] 14.2 µM | [9] 3.97 µM
inactive: [1] | [11] | [5]

CCCCCCCCCCCCN(C)C
inactive: [1] | [2] | [13] | [11] | [12] | [3] | [5] | [6] | [7] | [8] | [9] | [14] | [15]

OCCN(CCO)CCO
inactive: [1] | [2] | [16] | [11] | [12] | [4] | [5] | [6] | [7] | [8] | [9]

Cc1ccccc1OP(=O)(Oc1ccccc1C)Oc1ccccc1C
inactive: [1] | [10] | [11] | [12] | [3] | [15]
active: [2] 8.31 µM | [17] 98.5 nM | [4] 5.43 µM | [5] 10.7 µM | [6] 10.2 µM | [7] 6.27 µM | [8] 6.21 µM | [9] 5.37 µM
